Laboratory results: PubChem BioAssay AID488969 (Vanderbilt High Throughput Screening Facility, 2010)
Over roughly 110,000 compounds, “z-score” has its median near -0.1; the highest 2% begin near 2. The full list was thinned out, with the highest values kept by preference. The source made the active and inactive calls.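 How the source made its calls: active means z-score in the third read window above 3 or below -3; inactive means the rest.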

target: Metabotropic glutamate receptor 8 (Rattus norvegicus) (UniProt P70579); assay: mGluR8 Gi/Go-coupled signaling modulation – cell-based, rat, thallium flux, HTS, primary screen (AID 488969); settings: HEK293 rat mGluR8, GIRK (G protein-gated inwardly rectifying potassium channel) thallium flux, FluoZin2; at 10 µM; stronger effect = higher value; submaximal glutamate (EC20) added with thallium
Sequence (P70579 whole entry, looked up): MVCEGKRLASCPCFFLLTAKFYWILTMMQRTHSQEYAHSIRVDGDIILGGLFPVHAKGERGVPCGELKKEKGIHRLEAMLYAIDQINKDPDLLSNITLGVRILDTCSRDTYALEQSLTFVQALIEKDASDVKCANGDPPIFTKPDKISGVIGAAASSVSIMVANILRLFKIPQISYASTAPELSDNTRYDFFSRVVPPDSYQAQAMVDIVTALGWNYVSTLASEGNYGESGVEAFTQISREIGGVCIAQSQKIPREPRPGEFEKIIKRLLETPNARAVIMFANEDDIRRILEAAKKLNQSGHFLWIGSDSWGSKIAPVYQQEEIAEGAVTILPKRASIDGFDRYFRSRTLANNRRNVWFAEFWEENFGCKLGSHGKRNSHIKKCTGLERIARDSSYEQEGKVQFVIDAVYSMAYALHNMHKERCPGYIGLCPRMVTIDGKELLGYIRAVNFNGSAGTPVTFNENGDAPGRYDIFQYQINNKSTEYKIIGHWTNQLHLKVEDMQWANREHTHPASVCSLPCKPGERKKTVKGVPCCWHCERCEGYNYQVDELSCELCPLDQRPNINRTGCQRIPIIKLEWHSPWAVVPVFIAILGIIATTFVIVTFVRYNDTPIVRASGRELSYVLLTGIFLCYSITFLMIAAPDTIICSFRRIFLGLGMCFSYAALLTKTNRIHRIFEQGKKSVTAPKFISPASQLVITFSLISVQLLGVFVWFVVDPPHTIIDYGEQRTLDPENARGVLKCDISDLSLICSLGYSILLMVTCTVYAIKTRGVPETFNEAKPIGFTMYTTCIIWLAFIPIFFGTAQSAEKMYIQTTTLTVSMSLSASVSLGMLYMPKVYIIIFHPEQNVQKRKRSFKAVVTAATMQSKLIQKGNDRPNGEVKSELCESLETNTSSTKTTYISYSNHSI

Compound | z-score
S=C1NC(c2ccccc2)N2C(=S)NC(c3ccccc3)N12 (stereo not given) | -1.08
Cc1sc2nc(CN3CCCCC3)nc(Cl)c2c1C | -0.502
COc1ccc(N2CCSC2C(=O)NN)cc1 (stereo not given) | 2.09
CCOc1ccc2c(c1)c(N=Nc1cccc(C(=O)O)c1)c(O)n2C | -0.0674
C=CCn1c(COc2ccc(Cl)cc2)nnc1SCC(=O)N1CC(=O)Nc2ccccc21 | -0.735
Cc1cc(C(=O)NNC(=S)NC(C)c2ccccc2)cs1 (stereo not given) | -0.281
CS(=O)(=O)N1CCN(C/C=C/c2ccccc2)CC1 | -0.0638
O=C(NC(=S)Nc1ccc(N2CCCCC2)cc1)c1ccco1 | -1.53
O=[N+]([O-])c1cc(F)c(N2CCCCC2)cc1N1CCOCC1 | -0.193
COCCCNS(=O)(=O)c1ccc(OC)c(Cl)c1Cl | 0.284
Cc1nnc2sc(SCc3ccccc3)nn2c1=O | -0.0579
COC(=O)N/N=C\c1c(C)nn(-c2ccccc2)c1Cl | -0.389
C[C@H](NC(=O)c1ccccc1Cl)C(=O)OCC(=O)N1CC2(C)CC1CC(C)(C)C2 (stereo not given in full) | 0.00588
CCn1cc(CNC(=O)/C=C/c2ccc([N+](=O)[O-])cc2)c(C)n1 | -0.204
COc1cccc2sc(Nc3nc(-c4ccccn4)cs3)nc12 | 5.31 (active)
CCN(CC)C(=O)n1nc(C)c(CN2C(=O)c3ccccc3C2=O)c1C | -0.151
CN(C)C(=O)CN(c1ccc2c(c1)OCO2)S(C)(=O)=O | -0.0253
CC(C#N)Sc1ncnc2sc3c(c12)CCC3 (stereo not given) | 0.00954
Cc1nc(NC(=O)C2CC2)sc1C(=O)N(C)C | -0.405
Nc1nonc1C(=O)NCCNCc1ccccc1OCc1ccccc1F | 1.61
Cc1cc(C(=O)COC(=O)Cc2n[nH]c(=O)c3ccccc23)c(C)n1-c1cccc(C(F)(F)F)c1 | -1.01
Fc1ccc(/C=N/NC(=S)Nc2ccc(Cl)cc2)cc1F | 6.19 (active)
CN(C)CCCNCCNC(=O)/C=N\O | -0.494
CCOC(=O)N1CCN(C(=O)CN(C2CCCCC2)S(=O)(=O)c2ccc(F)cc2)CC1 | 0.315
Cc1noc(/C=C/N(C)C)c1S(=O)(=O)N1CCCC(C(=O)NC2CCCCC2)C1 (stereo not given) | -0.19

Compound | z-score
C=C(C)CNC(=S)Nc1cccc2cnccc12 | 3.1 (active)
O=C(Nc1ccc(S(=O)(=O)Nc2ncccn2)cc1)c1ccc(Br)s1 | 0.347
CCOC(=O)C(C)(C)Sc1nc2c(cnn2-c2ccc(Cl)cc2)c(=O)[nH]1 | -0.781
Cc1ccc2c(Cl)cc(Cl)c(OCC(=O)NC(=O)NCc3ccco3)c2n1 | -0.127
Cc1cc(C)c2c(c1)/C(=N/NS(=O)(=O)c1ccccc1)CCC2 | -1.09
CC(C)(C)NC(=O)c1ccc2nccnc2c1 | 0.232
COCCn1c(=S)[nH]c2ncccc2c1=O | 0.35
O=C(NN=C1C2CC3CC(C2)CC1C3)c1cccs1 | 0.589
CCN(CC)CC(=O)NC12CC3CC(CC(C3)C1)C2 | 2.42
CCN(CC)S(=O)(=O)c1ccc(NC(=O)COC(=O)c2ccc(-n3nc(C)cc3C)cc2)cc1 | 0.0126
CN(C)S(=O)(=O)c1cccc(NC(=O)COc2cccc(C#N)c2)c1 | 3.82 (active)
Cc1cccc(Nc2nc(N)c([N+](=O)[O-])c(NCc3ccco3)n2)c1 | 2.38
Cc1c(NC(=O)C(C)OC(=O)c2sc3ccccc3c2Cl)c(=O)n(-c2ccccc2)n1C (stereo not given) | -0.273
COc1ccc(/C=N/NC(=O)C(=O)/C=C2\NC3(CCCC3)Cc3ccccc32)cc1 | 0.0973
Cc1cc(Br)ccc1NC(=S)Nc1cccc([N+](=O)[O-])c1 | 0.848
Cc1ccc(/C=N/Nc2nc(Cl)c(Cl)cc2Cl)s1 | 3.84 (active)
Cc1ccc(NC(=O)N2CCC(C(=O)NCc3ccccc3)CC2)cc1 | -0.545
O=C(CCc1nc(-c2ccccc2F)no1)NC1CCN(Cc2ccccc2)CC1 | 0.608
CCC(=O)N1CCN(c2ccccc2NC(=O)COc2cccc(C)c2)CC1 | 13 (active)
Cc1cnc(NC(=O)COc2cccc3c2OC(C)(C)C3)s1 | 0.713
CC1CCCN(c2nc(-c3cccnc3)nc3scc(-c4ccccc4)c23)C1 (stereo not given) | -0.0274
Cc1nccn1CC(O)COc1ccccc1 (stereo not given) | -0.0583
C/C=C/c1ccc(OCCOCCOc2cccc3cccnc23)c(OC)c1 | -0.356
O=C(c1cccc(-n2cnnn2)c1)N1CCOCC1 | -0.145
CN(C)Cc1ccccc1C1(O)c2ccccc2CSc2ccccc21 (stereo not given) | -0.164

Compound | z-score
CCCCC(=O)Nc1ncc2c(n1)CC(C)(C)CC2=O | 6.64 (active)
Cc1ccccc1C(=O)NNC(=S)NC(=O)c1ccc(Cl)cc1Cl | 4.35 (active)
O=C(NO)c1ccc(OC(F)F)cc1 | 0.319
COc1ccc(OC)c(N2Cc3cc(C)c(C)cc3C2)c1 | 0.286
COc1ccc(NC(=O)COC(=O)CC2CC3CCC2C3)c([N+](=O)[O-])c1 (stereo not given) | -0.182
CCCCn1c(SCc2nc(N)nc(Nc3ccccc3C)n2)nc2ccccc2c1=O | 3.44 (active)
Cc1ccc(N=Nc2ccc(O)c3ncccc23)cc1 | 2.05
COc1ccccc1OCCNc1nc2c(c(=O)n(C)c(=O)n2C)n1C | 1.41
CCOC(=O)c1cc(-c2ccc(C#N)cc2)nc2c1c(C)nn2CCC#N | -0.234
N#Cc1nc(COc2cccc(Cl)c2)oc1N1CCCC1 | -0.382
CC(C)OC(=O)C1C2C=CC3(CN(Cc4cccs4)C(=O)C13)O2 (stereo not given) | 0.0334
N#C/C(=C\c1ccc(Cl)cc1Cl)c1n[nH]c(Cn2cncn2)n1 | -1.59
CCOC(=O)Cc1csc(NC(=O)CSc2nc3sc(C(=O)O)c(C)c3c(=O)[nH]2)n1 | 0.0555
O=C(CC1Oc2ccccc2NC1=O)NC1CCCC1 (stereo not given) | -0.0976
Nc1ccc(-n2cnc3cc([N+](=O)[O-])ccc32)cc1 | -0.118
Cc1cccc(NC(=O)C2CCCC2)c1 | 0.277
S=c1[nH]nc(-c2ccccn2)n1/N=C/c1ccc(Br)s1 | 5.6 (active)
CCCCn1c(SCC(=O)NCc2ccco2)nc2ccccc2c1=O | 6.36 (active)
Cc1cccc(N2C(N)=NC(N)=NC23CCCCC3)c1 | 2.24
COc1cccc(C2=NOC(C(=O)Nc3cccc(C(C)=O)c3)C2)c1OC (stereo not given) | 0.301
COc1ccc(Cc2c(N)nc(N)nc2N)cc1 | -0.264
Cn1c(=O)c2c(nc(CN3CCc4ccccc4C3)n2CC(=O)c2ccccc2)n(C)c1=O | -0.969
CC(=O)Nc1ccc(S(=O)(=O)NNC(=O)c2cc3c4ccccc4n(C)c3s2)cc1 | -0.78
Cc1cc(NC(=O)CSc2nnc(-c3cccnc3)n2C)no1 | 0.0216
COc1ccc2c(c1)C(NC(=O)C(F)(F)F)CC2=O (stereo not given) | 0.142
